Hits are enriched below; roughly 4.6% of the tested compounds scored in any of these assays.
KKLEB cytotox: reduces viability of KKLEB cystic fibrosis airway cells. KKLEB CF airway cells viability, ATPlite luminescence, overnight; hits give low values; cells stimulated with P. aeruginosa culture filtrate. activity change (cytotoxicity), % at 5 µM. 360,000 compounds, 0.36% hits;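 active = corrected activity change at or below -50% at 5 µM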
Mdm2 MdmX PPI: disrupts the human Mdm2-MdmX interaction; O15151+Q00987; SaOS-2 split-luciferase Mdm2/MdmX complementation, luminescence; inhibition, % at 8 µM; 330,000 compounds, 3% hits; AID 485346;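 active = inhibition of at least 50% at 8 µM in the primary screen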
Peg3 prom inh: reduces Peg3 promoter-driven luciferase expression in HeLa | inhibition, % at 20 µM | HeLa PEG-Prom luciferase reporter, luminescence, overnight | 360,000 compounds, 1.7% hits;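 active = inhibition of at least 50% at 20 µM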
ABHD5 PLIN5 PPI: inhibitors of human ABHD5-perilipin-5 interaction; Q00G26+Q8WTS1; Split G. princeps luciferase complementation, luminescence, 4 h; inhibition, % at 4 µM; 360,000 compounds, 0.78% hits; AID 602281;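 active = inhibition above the mean inhibition across every tested compound plus 3 SD, cut at about 22% in these data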;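 also: 0% = DMSO only wells and the 100% control is not disclosed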
Target sequence (Q00G26 whole entry, looked up): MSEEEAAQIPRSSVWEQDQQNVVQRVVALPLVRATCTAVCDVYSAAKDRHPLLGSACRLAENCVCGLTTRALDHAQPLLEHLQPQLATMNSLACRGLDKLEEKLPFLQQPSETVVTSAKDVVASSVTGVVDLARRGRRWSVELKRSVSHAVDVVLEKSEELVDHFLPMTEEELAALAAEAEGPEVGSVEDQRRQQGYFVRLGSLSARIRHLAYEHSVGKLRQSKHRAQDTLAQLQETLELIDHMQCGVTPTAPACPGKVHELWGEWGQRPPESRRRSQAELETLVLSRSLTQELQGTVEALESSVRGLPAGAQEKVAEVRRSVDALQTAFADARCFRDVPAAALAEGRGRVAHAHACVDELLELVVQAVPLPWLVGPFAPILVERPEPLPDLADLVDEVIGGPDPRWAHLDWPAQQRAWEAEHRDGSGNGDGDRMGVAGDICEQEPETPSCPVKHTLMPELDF
Target sequence (Q8WTS1 whole entry, looked up): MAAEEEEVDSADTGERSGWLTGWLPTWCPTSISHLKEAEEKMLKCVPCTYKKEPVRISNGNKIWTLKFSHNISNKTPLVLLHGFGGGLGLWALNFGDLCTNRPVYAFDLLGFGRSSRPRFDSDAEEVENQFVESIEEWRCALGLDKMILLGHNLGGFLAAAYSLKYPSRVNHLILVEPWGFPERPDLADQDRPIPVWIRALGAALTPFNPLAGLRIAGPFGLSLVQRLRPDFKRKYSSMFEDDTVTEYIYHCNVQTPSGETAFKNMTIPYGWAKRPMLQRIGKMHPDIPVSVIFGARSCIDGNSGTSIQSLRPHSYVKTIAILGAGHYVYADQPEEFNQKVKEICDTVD
CF NFkB block: inhibitors of cystic fibrosis induced NF-kB; 360,000 compounds, 0.86% hits; inhibition, % at 5 µM; AID 588850; KKLEB NF-kB-GFP reporter, PAF-induced, GFP fluorescence overnight;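 active = at least 50% inhibition at 5 µM, scaled per plate between neutral and stimulator controls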;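 also: PAF is a Pseudomonas aeruginosa culture filtrate used as stimulus; plate controls were PAF-stimulated DMSO wells for no effect and unstimulated DMSO wells for full effect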
HIF-2a block: HIF-2a inhibition; 786-0 RCC cells HIF-2a reporter, luciferase luminescence, overnight; inhibition, % at 18.8 µM; 360,000 compounds, 0.72% hits;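 active = inhibition of the luminescence signal of 40% or more relative to plate controls, in a single-dose primary screen at 18.75 µM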
Mdm2 MdmX conf: confirmation of human Mdm2/MdmX interaction inhibitors. AID 489028. inhibition, % at 8 µM. shares compounds with Mdm2 MdmX PPI. 10,000 compounds, 55% hits. Mdm2-MdmX binding, luminescent assay; in the data active = inhibition above about 40%
FLuc counter: full-length luciferase inhibition in Mdm2/MdmX counter-screen. shares compounds with Mdm2 MdmX PPI. SaOS-2 full-length luciferase counterscreen, luminescence. inhibition, % at 8 µM. 6,200 compounds, 77% hits;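 active = mean inhibition at 8 µM reaching about 37%, which flags the compound as non-specific, limit read from the data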;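 also: p53-null SaOS-2 cells with luciferase driven by a doxycycline-inducible promoter; compound on cells about two nights before reading with doxycycline added after day one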
* = called active by the depositor; / = no result shown.

SMILES	KKLEB cytotox	Mdm2 MdmX PPI	Peg3 prom inh	ABHD5 PLIN5 PPI	CF NFkB block	HIF-2a block	Mdm2 MdmX conf	FLuc counter
CCCNC(=O)c1ccc2c(=O)c(O)c(-c3ccc(F)cc3)[nH]c2c1	-12.4	68.7*	24.7	4.0	6.7	35.1	18.8	/
COc1ccc(/C(C)=N/NC(=O)c2nnn(-c3nonc3N)c2-c2cccs2)cc1	-3.3	59.5*	-4.4	-5.5	-7.9	0.5	-1.7	/
O=C(NC(=S)Nc1ccccc1Cl)c1cncc(Br)c1	-0.1	-4.9	-12.9	4.8	6.9	-60.7	/	/
Cc1ccc(S(=O)(=O)c2c(C)nn(C(C)(C)C)c2OC(=O)C2CCCC2)cc1	11.0	69.9*	23.0	-10.7	-5.9	-0.7	23.6	/
Cc1ccc(CNC(=O)/C=C/c2c(Cl)cccc2Cl)cc1	-7.4	55.5*	2.8	-2.5	1.8	7.3	7.5	/
CCC(=O)N1c2ccc(S(=O)(=O)NC3CCCCC3)cc2CC1C (stereo not drawn)	11.9	6.3	-20.0	-10.3	-9.4	4.7	/	/
O=[N+]([O-])c1ccc(-c2nc(Nc3ccc(O)cc3)c3ccccc3n2)cc1	1.0	70.3*	63.8*	0.2	-43.7	-45.5	28.3	/
CCOC(=O)c1cc([N+](=O)[O-])sc1NC(=O)c1ccc(S(=O)(=O)N2CC3(C)CC2CC(C)(C)C3)cc1 (stereo not drawn)	-42.0	95.1*	46.0	-0.2	48.5	0.8	51.1*	57.2*
O=C(Nc1ccc2ccccc2c1)C(c1ccccc1)C1CCCC1 (stereo not drawn)	-8.9	57.4*	27.7	-3.2	-3.8	-13.1	59.2*	78.5*
COc1ccc(OC)c(Nc2cc(C)c3ccccc3n2)c1	-6.1	-13.1	18.9	-0.5	-2.2	18.6	/	/
COc1ccc(C(=O)N2CCN(Cc3nc(CC4CC4)no3)CC2)cc1	-2.1	-26.2	3.1	-6.2	1.5	-5.4	/	/
Nc1[nH]n2c(=O)c3c(nc2c1N=Nc1ccc(Cl)cc1)CCCC3	7.0	52.8*	35.5	2.6	-6.8	11.6	26.1	/
COc1ccc(-c2n[nH]c3c2CN(C(=O)c2ccc(OC)c(OC)c2)CC3)cc1	-28.2	57.9*	19.4	4.7	21.3	16.9	57.9*	54.6*
COC(=O)[C@]1(C)CCC[C@@]2(C)C3CC[C@@]4(C)C[C@]3(CCC21)CC(=O)N4C (stereo partly drawn)	-18.1	7.0	8.1	-34.4	23.0	9.4	/	/
CCc1ccccc1Oc1nc(NC(C)C)nc2ccsc12	-22.0	/	12.5	-3.2	25.9	16.7	/	/
CC(=O)Nc1ccc(N=Cc2c(O)c3ccccc3oc2=O)cc1	-9.2	53.2*	31.4	-6.9	26.0	10.9	33.5	/
COCCC(=O)N1CCC(Oc2ccc(C(=O)N3CCC(N(C)C)C3)cc2)CC1 (stereo not drawn)	0.9	11.7	-18.6	3.0	5.6	-2.2	/	/
COc1cccc(CC2(CO)CCCN(Cc3ccc(C)s3)C2)c1 (stereo not drawn)	14.1	0.9	5.7	-6.3	-13.1	17.0	/	/
Cc1ccc(-n2nc(C)c(NC(=O)CCl)c2C)cc1	-9.7	85.2*	28.2	2.0	9.3	-23.9	42.5*	70.7*
COCCN1CCCC(CNCc2cn(C)nc2-c2ccc(Oc3ccccc3)cc2)C1 (stereo not drawn)	-7.2	71.3*	29.9	11.1	5.8	18.7	60.3*	50.0*
COc1ccccc1N(C)S(=O)(=O)c1ccc(C(=O)Nc2cc(F)ccc2C)cc1	-2.0	37.4	15.3	2.0	-6.7	31.7	/	/
O=C1Nc2cc(C(=O)NCCN3CCCCCC3)ccc2S/C1=C\c1ccccc1	-4.0	80.8*	94.4*	12.9	19.0	3.6	18.6	/
O=C(COc1ccc(/C=N/NC(=O)c2cc3ccccc3o2)cc1Br)Nc1ccccc1	-50.7*	94.8*	99.1*	4.3	50.9*	-234.4	-83.1	/
CCCn1c(=N)c(C(=O)NCc2ccc3c(c2)OCO3)cc2c(=O)n3cccc(C)c3nc21	-5.7	70.5*	-5.6	2.9	-4.3	33.2	18.9	/
COc1ccc(/C(C)=N/NC(=O)c2nnn(-c3nonc3N)c2-c2cccs2)cc1OC	8.4	59.1*	0.8	-6.3	24.1	10.3	-7.8	/
SMILES	KKLEB cytotox	Mdm2 MdmX PPI	Peg3 prom inh	ABHD5 PLIN5 PPI	CF NFkB block	HIF-2a block	Mdm2 MdmX conf	FLuc counter
CCCOc1ccccc1/C=C1\SC(N2CCCCC2)=NC1=O	8.8	85.5*	-49.9	2.5	-10.4	-149.2	61.8*	63.9*
NC(=O)[C@@H]1CC2(CC(c3cccc(NC(=O)COc4ccc(Cl)cc4)c3)=NO2)CN1C(=O)COc1ccc(Cl)cc1 (stereo partly drawn)	-8.2	59.3*	14.6	-1.3	6.6	-42.5	19.8	/
C[C@H](NS(=O)(=O)OCC(Cl)(Cl)Cl)C1CC1c1ccccc1 (stereo partly drawn)	-10.5	-15.0	4.6	-7.4	-11.5	17.5	/	/
Cc1c(Cl)cccc1NC(=S)C(=C([O-])c1ccc(Cl)s1)[n+]1ccccc1	-1.8	/	-46.9	-13.4	6.2	-32.2	/	/
CCOC(=O)C1=C(C)Nc2sc(C(=O)c3ccc(F)cc3)c(N)c2C1c1ccc(C(=O)OC)cc1 (stereo not drawn)	-4.7	60.9*	3.9	-4.6	-28.1	13.4	21.5	/
O=C(N[C@@H]1C/C=C\C[C@@H](CC(=O)N(CCO)Cc2ccccc2)C(=O)NCCOC1=O)OCC1c2ccccc2-c2ccccc21	2.4	8.8	1.5	8.7	5.2	10.3	/	/
CNc1nc2c(-c3ccc(Cl)cc3)nnn2c2ccccc12	-11.5	60.6*	24.5	-1.2	-14.3	-11.1	42.2*	68.7*
Cc1cccc(NC(=O)N2CCc3ccccc3C2)c1C	11.6	-0.9	-157.0	6.5	-51.0	-177.4	/	/
Cc1cccc(N2CCN(C(=O)c3cn4ccccc4n3)CC2C)c1 (stereo not drawn)	-6.4	-26.1	7.3	3.0	6.3	7.6	/	/
CC(=O)OC[C@H]1O[C@@H](n2ncc(=O)[nH]c2=O)[C@H](OC(C)=O)[C@@H]1OC(C)=O	9.5	79.8*	-16.9	0.9	0.5	-37.6	59.1*	31.6
Cc1ccc(C(=O)NCCNC(=O)Cc2ccccc2)cn1	3.5	4.7	-0.4	2.5	9.2	-4.0	/	/
CC(C)=CCc1cc2c(=O)c3c(O)c4c(cc3oc2c(O)c1O)OC(C)C4(C)C (stereo not drawn)	/	91.7*	/	/	/	/	39.1	63.3*
Cc1cc(C(=O)Cn2nnc3ccccc3c2=O)c(C)n1-c1ccccc1F	-32.9	85.1*	-24.6	5.6	-2.0	-54.8	78.3*	103.4*
CCN1CSC(=S)N(Cc2ccccc2)C1	4.7	40.2	15.8	-6.7	8.9	25.2	/	/
O=C(/C=C/c1cccc(F)c1)OCC(=O)N1CCc2ccccc21	0.4	6.8	15.8	14.0	0.1	2.3	/	/
CC(Sc1ccc(Cl)cc1)C(=O)Nc1ccc2c(c1)OCO2 (stereo not drawn)	-3.5	-6.9	-16.6	-4.1	-0.6	-36.2	/	/
CCOc1ccc(-c2noc([C@@H]3O[C@H](CO)[C@@H](O)[C@H]3O)n2)cc1	4.3	/	-43.0	-3.5	13.8	-64.7	/	/

Screening results as filed in PubChem BioAssay.
